This is part of a sample that, as a whole, favours compounds with a hit. Of some 83,000 tested, about 20% had one in any assay.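 Growth was measured after 48 h exposure to one concentration of compound in 96-well plates. Values under 10 count as active.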 Calls of active or inactive are those of the source.
Legend:
Assay in all cases: NCI-60 one-dose screen, 48 h (100 = growth as untreated, 0 = no growth, -100 = all killed)
Settings in all cases: 10 µM unless noted
[1] = tested on: NCI-H23 lung
[2] = tested on: NCI-H226 lung
[3] = tested on: NCI-H322M lung
[4] = tested on: HOP-62 NSCLC
[5] = tested on: NCI-H460 lung
[6] = tested on: HOP-92 NSCLC
[7] = tested on: NCI-H522 lung
[8] = tested on: A549/ATCC NSCLC
[9] = tested on: 786-0 renal
[10] = tested on: COLO 205 colon

Measured: growth

COc1ccccc1S(=O)(=O)Nc1ccc2c3c(cc(-c4cnn(C5CC5)c4)nc13)C(=O)N2C
inactive: [1] 67.5% | [2] 79.7% | [3] 70.7% | [4] 50.7% | [5] 66.7% | [6] 40.7% | [7] 64.6% | [8] 66.4% | [9] 68.2% | [10] 39.2%

Cc1c(F)cccc1NC(=O)c1sc2nc3c(cc2c1N)CCCCC3
inactive: [1] 79.6% | [2] 56.8% | [3] 85.8% | [4] 50.3% | [5] 56.7% | [6] 70.5% | [7] 20% | [8] 73.9% | [9] 75.7% | [10] 74.2%

O=C1COc2ccccc2C(=O)N1CCCCN1CCCCC1
inactive: [1] 94% | [2] 93% | [3] 104% | [4] 78.2% | [5] 104% | [6] 61.5% | [7] 71.5% | [8] 96.4% | [9] 82.4% | [10] 87.6%

CCC1S/C(=N\N=C(/C)c2ccco2)N(c2ccccc2)C1=O (stereo not given)
inactive: [1] 98.8% | [2] 122% | [3] 66.8% | [4] 106% | [5] 93.8% | [6] 40.6% | [7] 74.7% | [8] 104% | [9] 96.9% | [10] 117%

COc1cc(NS(C)(=O)=O)ccc1Cc1c2ccccc2nc2ccccc12
inactive: [1] 11.2% | [3] 75.2% | [6] 21.2% | [7] 43.2% | [10] 29.8%
active: [2] -17.5% | [4] -13.9% | [5] -1.15% | [8] -11.8% | [9] -10.6%

Oc1ccc(Cl)cc1Sc1cc(Cl)ccc1O
inactive: [1] 93.3% | [2] 88.4% | [3] 115% | [4] 98.4% | [5] 107% | [6] 63.6% | [7] 81.6% | [8] 95.5% | [9] 110% | [10] 105%

COCCNC(C(=O)c1ccccc1)c1ccccc1 (stereo not given)
inactive: [1] 103% | [2] 91% | [3] 100% | [4] 100% | [5] 108% | [6] 85.7% | [7] 107% | [8] 99.8% | [9] 92.5% | [10] 117%

COc1ccc2c(c1)/C(=C/c1c(-c3cc(OC)c(OC)c(OC)c3Br)nc3sccn13)C(=O)N2
inactive: [1] 101% | [2] 86.1% | [3] 88.9% | [4] 59.2% | [5] 111% | [6] 60.8% | [7] 68.1% | [8] 101% | [9] 93.4% | [10] 117%

Cc1cc(C)c(O)c(C(=O)CC(Br)C(=O)O)c1 (stereo not given)
inactive: [1] 96.4% | [2] 106% | [3] 101% | [4] 106% | [5] 108% | [6] 88.1% | [7] 81.7% | [8] 99.3% | [9] 86.2% | [10] 116%

COc1ccc(C(=O)NC(=O)Nc2ccc3c(c2)NC(=O)/C3=C\c2[nH]c(C)c(C(=O)O)c2C)cc1
active: [6] -1.09% | [7] 7.54%
inactive: [1] 18.1% | [2] 83.9% | [3] 94.2% | [4] 96.2% | [5] 100% | [8] 98% | [9] 16.8% | [10] 88.1%

O=C1c2ccccc2OC=C(c2ccccc2)N1CCCCNc1ccc(F)cc1
inactive: [1] 90.1% | [2] 87.5% | [3] 90.3% | [4] 85.1% | [5] 97.9% | [6] 21.8% | [7] 69.5% | [8] 68.9% | [9] 68.2% | [10] 67.6%

Cc1ccc(N(CC2=NCCN2)c2cccc(O)c2)cc1
inactive: [1] 100% | [2] 100% | [3] 91.5% | [4] 103% | [5] 107% | [6] 91.2% | [7] 102% | [8] 98.8% | [9] 96.8% | [10] 119%

CC(=O)N1N=C2N(Cc3ccccc3)C(=O)c3c(sc4c3CCCC4)N2C1c1cn(-c2ccccc2)nc1-c1ccc(Cl)cc1 (stereo not given)
inactive: [1] 88.6% | [2] 91.9% | [3] 97.9% | [4] 98.6% | [5] 111% | [6] 81% | [7] 101% | [8] 95.9% | [9] 92.6% | [10] 101%

O=C(Nc1cccc([N+](=O)[O-])c1)Nc1cccc([N+](=O)[O-])c1
active: [6] 2.97%
inactive: [1] 28.3% | [2] 53% | [3] 68% | [4] 88.2% | [5] 35.2% | [7] 10.1% | [8] 60.5% | [9] 71.7% | [10] 59.1%

c1ccc2nc(Cn3cc[n+](Cc4ccc5ccccc5n4)c3)ccc2c1
inactive: [1] 48.7% | [2] 70.8% | [3] 95.3% | [4] 82.5% | [5] 77.7% | [6] 34.3% | [7] 34.5% | [8] 77.5% | [9] 101% | [10] 25.6%

COc1ccc2c(c1)OC(N(C(C)=O)C(C)=O)=C(C#N)C2c1ccc(F)cc1 (stereo not given)
active: [7] -5.26%
inactive: [1] 50.9% | [2] 75.2% | [3] 48.8% | [4] 39.2% | [5] 15.8% | [6] 63.4% | [8] 45.1% | [9] 28.9% | [10] 30.2%

Cc1cn(C2CC(F)C(CO)O2)c(=O)[nH]c1=O (stereo not given)
inactive: [1] 90.3% | [2] 95.9% | [3] 85.9% | [4] 88.4% | [5] 51.8% | [6] 69% | [7] 86% | [8] 84.7% | [9] 87.3% | [10] 116%

COc1ccccc1S(=O)(=O)Nc1ccc2c3c(cc(-c4ccoc4)nc13)C(=O)N2C
inactive: [1] 81.2% | [2] 82.7% | [3] 76.2% | [4] 52.6% | [5] 70.9% | [6] 45.3% | [7] 46.3% | [8] 66.2% | [9] 53.6% | [10] 44.7%

CCCCOc1c(N)cccc1C(=O)OCCN(CC)CC
inactive: [1] 97.1% | [2] 99.8% | [3] 80.7% | [4] 104% | [5] 105% | [6] 95.7% | [7] 76.5% | [8] 97.4% | [9] 102% | [10] 109%

CC(=O)n1cc(/C=C2\N=C(c3ccc(Cl)cc3)N(c3ccc(S(=O)(=O)Nc4nccs4)cc3)C2=O)c2ccccc21
inactive: [1] 89% | [2] 94.7% | [3] 85.8% | [4] 97.6% | [5] 82.1% | [6] 95.9% | [7] 60% | [8] 91% | [9] 88.6% | [10] 115%

From PubChem BioAssay (NCI)
